# Measured values reported in PubChem BioAssay AID1851 (National Center for Advancing Translational Sciences (NCATS), 2009).
# Several values for one entry are separate records, joined by “and”; a condition that tells them apart may be missing. Identical values can stand only once. Screen size: about 16,000 compounds; about 2,600 (16%) were called active. Roughly 20% stayed inconclusive and do not appear here. The call rests on the fitted dose curve; in most records, active means well fitted curve in the direction sought with a large enough effect; inconclusive means small, poorly fitted or top-dose-only effect, or effect the other way; inactive means no such curve, though single readings can be large or run the other way. A selection follows.
# Target: Cytochrome P450 2D6 (Homo sapiens) (UniProt P10635)
# Experiment: Cytochrome panel assay with activity outcomes
# Conditions: recombinant CYP, pro-luciferin dealkylation, luminescence, p450-cyp2d6; series mostly up to 57.1 µM; activity, negative = inhibition: at the top concentration
# Protocol: The P450 gene superfamily is involved in the metabolism and clearance of xenobiotics. This assay used various human CYP P450 isozymes to measure the dealkylation of various pro-luciferin substrates to luciferin. The luciferin is then measured by luminescence after the addition of a luciferase detection reagent. Pro-luciferin substrate concentration in the assay was equal to its KM for its CYP P450 isozyme. Inhibitors and some substrates limit the production of luciferin, and decrease measured luminescence.
# NCGC Assay Protocol Summary:
# 1, Reagent, 2 uL, Isozyme and Pro-Luciferin
# 2, Library compounds, 23 nl, 40 uM to 0.24 nM dilution series
# 3, Controls, 23 nl, Isozyme specific inhibitor
# 4, Reagent, 2 uL, NADPH regeneration solution
# 5, Incubation time, 60 min, Isozyme specific temperature
# 6, Reagent, 4ul, Detection reagent
# 7, Incubation time, 20 min, Isozyme specific temperature
# 8, Detection, 1 sec, ViewLux luminescent read
# The luciferase-based P450-GloTM Screening Systems were obtained from Promega (Madison, WI) for CYP 1A2 (V9770), CYP 2C9 (V9790), CYP2 C19 (V9880), CYP 2D6 (V9890), and CYP 3A4 Luciferin-PPXE (V9910) and were adapted for 1,536-well microplates and an automated protocol. The control compounds furafylline for 1A2 (F124), sulfaphenazole for CYP 2C9 (S0758), ketoconazole for CYP 2C19 (K1003), quinidine for 2D6 (Q3625), and ketoconazole for 3A4 (K1003) were purchased from Sigma Aldrich (St. Louis, MO). Recombinant P450 enzymes were obtained from baculovirus constructs expressed in insect cells (BD/Gentest).
# Medium-binding white solid Kalypsys plates used. Mixtures kept on ice. 1A2: 10 nM 1A2, 100 uM Luc-ME, 100 mM KPO4; 2C9: 10 nM 2C9, 100 uM Luc-H, 25 mM KPO4; 2C19: 5 nM 2C19, 10 uM Luc-H EGE, 50 mM KPO4; 2D6: 5 nM 2D6, 30 uM Luc-ME EGE, 100 mM KPO4; 3A4: 10 nM, 25 uM Luc-PPXE. All amounts are reflected in their final concentration, working concentration is 2x.
# NADPH regeneration solution: 1.3 mM NADP+, 3.3 mM glucose-6-phosphate, 3.3 mM MgCl2, 0.4 U/mL glucose-6-phosphate dehydrogenase for all isozymes, 200 mM KPO4 for 3A4. Mixture prepared at RT but kept on ice during automated run.
# RT incubation in auxilliary plate hotel for 1A2, 2D6, and 3A4; 37C for 2C9 and 2C19.
# Keywords: P450, CYP1A2, CYP2C19, CYP2C9, CYP2D6, CYP3A4, Luciferase, MLSMR, MLSCN, NIH Roadmap, qHTS, NCGC
# On the % scale 0 is the no-effect control and ±100 the full control effect.
# Sequence of Cytochrome P450 2D6 (Homo sapiens) (P10635 whole entry, looked up): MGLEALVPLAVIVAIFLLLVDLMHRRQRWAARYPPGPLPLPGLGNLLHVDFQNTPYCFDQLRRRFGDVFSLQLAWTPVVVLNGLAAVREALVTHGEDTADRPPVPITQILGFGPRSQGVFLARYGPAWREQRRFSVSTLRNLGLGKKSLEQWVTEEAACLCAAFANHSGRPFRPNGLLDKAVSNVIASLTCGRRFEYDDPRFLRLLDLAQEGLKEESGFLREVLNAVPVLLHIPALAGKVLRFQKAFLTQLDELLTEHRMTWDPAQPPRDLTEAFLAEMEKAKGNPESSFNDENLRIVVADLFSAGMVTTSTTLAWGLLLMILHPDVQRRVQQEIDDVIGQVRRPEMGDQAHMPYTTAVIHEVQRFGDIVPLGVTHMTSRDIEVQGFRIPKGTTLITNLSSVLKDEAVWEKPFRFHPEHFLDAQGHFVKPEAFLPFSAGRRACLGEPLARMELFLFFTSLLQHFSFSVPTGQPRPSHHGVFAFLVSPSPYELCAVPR
Structure (SMILES),"activity, negative = inhibition",AC50
Cc1noc(NS(=O)(=O)c2cccc3c(N(C)C)cccc23)c1C,-6% (inactive),–
Cc1ccccc1NC1=NC(=S)N(c2ccccc2)C12CCOC(C)(C)C2 (configuration not stated),0.784% (inactive),–
c1ccc(CN2CCC3(CCCc4ccccc43)CC2)cc1,–,0.251 µM (active)
CC(=O)NNC(=O)N1Cc2ccccc2Oc2ccc(Cl)cc21,–,6.31 µM (active)
COCCNc1ncnc2ccc(-c3ccoc3)cc12,0.232% (inactive),–
O=C(c1cnccn1)N1CCC2(CCN(Cc3nccs3)CC2)CC1,-16.7% (inactive),–
Cc1nn(-c2ccc(F)cc2)c(Cl)c1/C=C(\CCC(=O)O)c1nc2ccccc2s1,-5.38% (inactive),–
CCOC(=O)c1cccc(C(=O)OCC)n1,16.1% (inactive),–
Nc1c(-c2ccccc2)cnn1-c1cccc([N+](=O)[O-])c1,-16.5% (inactive),–
CCOc1cc(CNCCc2ccc(S(N)(=O)=O)cc2)ccc1OCc1ccc(Cl)cc1,–,8.91 µM (active)
Cc1ccc(OCC(=O)Nc2ccccc2-c2ccccc2)cc1,-16.6% (inactive),–
Nc1ccc(-c2ccc(Nc3cc(S(=O)(=O)O)c(N)c4c3C(=O)c3ccccc3C4=O)cc2)c(S(=O)(=O)O)c1,6.34% [at 11.4 µM] (inactive),–
O=C(Cc1csc(Nc2nc(=S)[nH]c3ccccc23)n1)NCc1cccc(Cl)c1,-28% (inactive),–
Cc1ccc(-c2nn(-c3ccccc3)cc2/C=N/NS(=O)(=O)c2ccccc2)cc1,-8.24% (inactive),–
C/C(=N\NC(=O)c1cccc(Br)c1)c1ccc(Br)cc1,31.9% (inactive),–
CC1(C)S[C@@H]2[C@H](NC(=O)[C@@H](N)c3ccc(O)cc3)C(=O)N2[C@H]1C(=O)O,3.49% [at 25.6 µM] (inactive),–
COC(=O)C1=C(N)Oc2cc(C)n(CC3CCCO3)c(=O)c2C1c1ccccc1OC (configuration not stated),0.229% (inactive),–
Cn1cccc1C(=O)N1CCC2(CCN(C(=O)Nc3ccccc3)CC2)CC1,4.24% (inactive),–
CC(C)CC(C(=O)OCC(=O)Nc1ncc(Cl)cc1Cl)N1C(=O)c2ccccc2C1=O (configuration not stated),–,25.1 µM (active)
Cc1ccnc(N2C(=O)C3C4CC(C(Br)C4Br)C3C2=O)c1 (configuration not stated),38.8% (inactive),–
O=C(/C=C/c1ccco1)NC(=S)Nc1ccc(N2CCOCC2)c(Cl)c1,2.74% (inactive),–
O=C(c1cccc(F)c1)N1CCC2(CCCN(c3ccccc3)C2)CC1,-3.85% (inactive),–
CCn1c2ccccc2c2cc(N=C3SC(CC(=O)Nc4ccccc4OC)C(=O)N3C)ccc21 (configuration not stated),-2.34% (inactive),–
CC(=O)c1cnc2cc(C)nn2c1C,-4.17% (inactive),–
c1ccc(-c2nnc(SCCC3OCCCO3)o2)cc1,0.844% (inactive),–
CN(C)CCCc1c2ccccc2nc2ccc(Cl)cc12,–,1.58 µM (active)

Structure (SMILES),"activity, negative = inhibition",AC50
C/C(=N\N1CCN(C2c3ccccc3-c3ccccc32)CC1)c1cccnc1,–,2 µM (active)
COc1ccc(C(=O)NC2CCN(C(=S)Nc3cccc(C)c3)CC2)cc1,-8.38% (inactive),–
Cc1nc2cnc(Oc3ccccc3)nc2n(C)c1=O,1.84% (inactive),–
CCCCc1ccc(-c2csc(/C(C#N)=C/c3ccc(C)o3)n2)cc1,-2.34% (inactive),–
COc1ccc(Oc2nc(C)cc(C)c2S(=O)(=O)c2ccc(C)cc2)cc1,-5.88% (inactive),–
CC(C)N=C(Nc1ccc(Cl)cc1)c1cccnc1,-0.649% (inactive),–
CCC/C=C(\CCC)C(NS(=O)(=O)c1ccc(C(F)(F)F)cc1)c1ccc(-c2ccccc2)cc1 (configuration not stated),1.52% (inactive),–
Nc1nc(-c2cccc([N+](=O)[O-])c2)cc(-c2cc(-c3cccc([N+](=O)[O-])c3)nc(N)n2)n1,-5.72% [at 11.4 µM] (inactive),–
COC(=O)[C@@H]1C[C@H]1[C@@H](NC(=O)c1cc(C)on1)c1ccccc1,-20.1% (inactive),–
Cc1cccn2c(/C=N/OCc3ccc(F)cc3)c(-c3ccc(Cl)cc3)nc12,-15.9% (inactive),–
CN(Cc1ccccc1)C(=O)CC(c1ccccc1)c1cc(Cl)ccc1O (configuration not stated),–,8.91 µM (active)
C#CCSc1nnc(-c2sc3ccccc3c2Cl)o1,1.41% (inactive),–
O=C(/C=C/c1ccccc1Cl)NCCN1CCOCC1,-4.1% (inactive),–
O=C(Nc1ccccc1)[C@@]12C[C@@H]1/C(=N/O)c1ccccc1O2,-2.77% (inactive),–
C=CCOc1cccc(/C=N/NC(=O)C(=O)NCc2ccco2)c1,-29.4% (inactive),–
Cc1cccc(NC(=O)NNC(=O)c2cc(-c3ccccc3Cl)nc3ccccc23)c1,3.57% (inactive),–
COc1cccc(C=NC=Nc2cccc(OC)c2)c1,-0.017% (inactive),–
Nc1nc(N)c2nn(-c3ccc(C(=O)O)cc3)nc2n1,-6.74% [at 11.4 µM] (inactive),–
Nc1nc(N)c(N=Nc2ccc(C(=O)O)c(O)c2)c(N)n1,-8.46% [at 11.4 µM] (inactive),–
COC(=O)C(Cc1c[nH]c2ccccc12)NC(=O)C(C)C (configuration not stated),-4.41% (inactive),–
CCCCSC(=S)N(C)C1CCS(=O)(=O)C1 (configuration not stated),-20.3% (inactive),–
COc1ccc(CNc2ncncc2-c2cccc(NS(C)(=O)=O)c2)c(OC)c1,–,25.1 µM (active)
CC(=O)C=NCC(=O)O,-2.95% [at 11.4 µM] (inactive),–
CCOC(=O)c1cnn(-c2cc(Oc3ccccc3)ncn2)c1N,-6.66% (inactive),–
Cc1n[nH]c(C)c1S(=O)(=O)N1CCOCC1,13.9% (inactive),–
NNC(=O)CCc1ccc2ccc3ccccc3c2c1,–,1.58 µM (active)

Structure (SMILES),"activity, negative = inhibition",AC50
COc1ccc(OC)c(C(=O)CSc2nnc(Cc3cccs3)n2CCc2ccccc2)c1,–,5.62 µM (active)
CC(C)CN1CCCC2(CCN(S(=O)(=O)c3ccccc3)CC2)C1,-2.15% (inactive),–
O=S(=O)(O)c1cc(N=[N+]([O-])c2cc(S(=O)(=O)O)c3ccccc3c2)cc2ccccc12,-20.1% [at 11.4 µM] (inactive),–
COC(=O)[C@](C)(N)Cc1ccc(O)cc1,4.18% (inactive),–
O=C(O)c1cccc2cccc(-c3cccc4cccc(C(=O)O)c34)c12,-12.7% [at 11.4 µM] (inactive),–
CC(C)(C)N(NC(=O)Nc1ccccc1)C(=O)c1ccccc1Cl,16.3% (inactive),–
CN1CCN(c2ncncc2-c2ccc(C(=O)N(C)C)cc2)CC1,–,0.251 µM (active)
Cc1cc(C(C)(C)C)c(O)c(C)c1CC1=NCCN1,–,12.6 µM (active) and 3.98 µM (active) and 39.8 nM (active)
Oc1c(Br)cc(CN(Cc2cc(Br)c(O)c(Br)c2)C2CCCCC2)cc1Br,–,2.51 µM (active)
CCCOc1ccc(/C=C/C(=O)Nc2ccc([N+](=O)[O-])cc2C)cc1OC,3.41% (inactive),–
COC(=O)c1ccccc1NC(=O)c1ccc(Cn2cc(Cl)cn2)o1,-0.222% (inactive),–
O=C(Nc1cccc(NC(=O)N2CCN(c3ccccc3)CC2)c1)N1CCN(c2ccccc2)CC1,-13.9% (inactive),–
Cc1nn(C(C)C(=O)Nc2ccc(Cl)cn2)c(C)c1[N+](=O)[O-] (configuration not stated),-6.4% (inactive),–
O=C(N/N=C/c1cccc(F)c1)c1csc2c1CCCC2,-28.5% (inactive),–
N#CCCn1c(=O)c(-c2ccccc2)nc2cnc(Nc3ccccc3)nc21,4.06% (inactive),–
N[C@@H](Cc1ccccc1)C(=O)O,4.66% [at 11.4 µM] (inactive),–
O=S1(=O)C=C(Oc2ccc3ccccc3c2)c2ccccc21,-3.65% (inactive),–
CCOC(=O)CCCc1c[nH]c2ccccc12,–,17.8 µM (active)
O=[N+]([O-])c1cccc(-c2nc(-c3cccs3)c(-c3cccs3)[nH]2)c1,–,15.8 µM (active)
COCCn1c(=O)c(-c2cccc(Cl)c2)nc2cncnc21,-8.21% (inactive),–
CN(C)c1ccc(-c2nc(-n3ccnc3)c3ccccc3n2)cc1,–,7.94 µM (active)
CN(C)c1ncc2nc(-c3cc(F)cc(F)c3)c(=O)n(C[C@H]3CCCO3)c2n1,-0.128% (inactive),–
N[C@@H](CS(=O)O)C(=O)O,10.8% (inactive),–
CON/C=C(\C=Nc1ccccc1)c1ncc(C(F)(F)F)cc1Cl,6.49% (inactive),–
Cn1cc(-c2nc3cncnc3n(-c3ccccc3)c2=O)c2ccccc21,-7.45% (inactive),–
O=C(CN(Cc1ccco1)C(=O)c1cccc(Cl)c1)Nc1c(Cl)cc(Cl)cc1Cl,–,7.08 µM (active)

Structure (SMILES),"activity, negative = inhibition",AC50
Cc1noc(NS(=O)(=O)c2ccc(N/C=C\C(=O)c3ccc4c(c3)OCO4)cc2)c1C,-9.13% (inactive),–
Cc1cc(C(=O)N/N=C/c2cccc(OC(=O)c3ccco3)c2)n[nH]1,–,17.8 µM (active)
CN1CC[C@@]2(CCCN(C(=O)c3cccc(F)c3)C2)C1,-10.5% (inactive),–
Cc1cccc(N2CCN(C(=O)CSCc3c(C)noc3C)CC2)c1C,-27.5% (inactive),–
O=c1ccc(-c2ccccc2)n[nH]1,2.58% [at 11.4 µM] (inactive),–
CS(=O)(=O)c1ccc(Cn2c3c(c4cc(F)cc(F)c42)CCC[C@H]3CC(=O)O)cc1,-11.8% (inactive),–
CCOC(=O)C1CCCN(c2ncnc3c2cnn3-c2ccc(Cl)cc2)C1 (configuration not stated),-5.44% (inactive),–
Cc1cccc(NS(=O)(=O)c2c(C)n[nH]c2C)c1,-0.85% (inactive),–
CCNS(=O)(=O)c1ccc(NC(=O)c2cc(C(F)(F)F)nn2C)cc1,5.15% (inactive),–
COc1cc(CC(=O)O)ccc1O,0.322% (inactive),–
CCCCC1=NN2C(=N)CC(=O)N=C2S1,-6.74% (inactive),–
CCN1CCc2c(sc(N)c2C(N)=O)C1,-8.92% (inactive),–
Cc1ccc(-c2ccc(/C=N/N3C(=O)C4C5C=CC(C6CC56)C4C3=O)o2)c([N+](=O)[O-])c1 (configuration not stated),-12% (inactive),–
C=CCn1c(P(=O)(O)c2ccccc2)nc2ccccc21,-7.57% (inactive),–
Cc1cc(C(=O)Nc2c(C)n(C)n(-c3ccccc3)c2=O)c2ccccc2n1,6.28% (inactive),–
C[C@@H](CCCCC(=O)Nc1ccc(C(F)(F)F)cc1)NCCc1cnc[nH]1,–,5.01 µM (active)
COc1ccc(CCNC(=O)c2ccc3c(=O)n(Cc4ccco4)c(=S)[nH]c3c2)cc1OC,-1.94% (inactive),–
CC(=O)N(C)c1nnc(-c2cnccn2)s1,-3.93% (inactive),–
COc1ccc(C(=O)N2CCC3(CCCN(Cc4ccccc4)C3)CC2)cc1,–,7.94 µM (active)
C[C@@H]1C[C@@H]2[C@H]3CCC4=CC(=O)C=C[C@]4(C)[C@]3(Cl)[C@@H](O)C[C@@]2(C)[C@@]1(O)C(=O)CO,15% (inactive),–
COc1cccc(C(=O)Nc2ccc(-c3nnc(-c4ccco4)o3)cc2)c1,3.61% (inactive),–
COc1cc(/C=C(/NC(=O)c2ccccc2Cl)C(=O)O)cc(OC)c1OC,3.9% (inactive),–
COc1ccc(/C=C/C(=O)Nc2ccccc2C(=O)N2CCCC2)cc1,-9.24% (inactive),–
CS(=O)(=O)Nc1cccc(-c2ccc3ncnc(NCc4cccs4)c3c2)c1,–,20 µM (active)
